Assay [1] is described as follows: binders of probe aFSTL3 on microarray, primary screen, stem cell growth factor project, biochemical, small-molecule microarray, fluorescence 635/667 (AID 1064).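 Note: measures binding of the biotinylated anti-FSTL3 antibody to printed compounds.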 The note with it: higher = more signal.
Assay [2] in a line: binders from COS7 lysate, DM2A8 probe, primary screen, torsin A project, cell lysate, small-molecule microarray, fluorescence 635/667 (AID 1065). The note with it: higher = more signal, COS7 lysate expressing mutant human TOR1A.
Assay [3] can be described thus: binders of probe aFGF2 on microarray, primary screen, stem cell growth factor project, biochemical, small-molecule microarray, fluorescence 635/667 (AID 1067).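 Note: measures binding of biotinylated aFGF2 protein to printed compounds on slides; z-score merges feature fluorescence and signal-to-noise across triplicate slides.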 The note with it: higher = more signal.
Assay [4] in a line: binders of probe aFGF10 on microarray, primary screen, stem cell growth factor project, biochemical, small-molecule microarray, fluorescence 635/667 (AID 1071).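 Note: score merges 667 nm spot intensity and signal to noise from triplicate slides.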 The note with it: higher = more signal.
For assay [5], the target named is Neurogenic locus notch homolog protein 2 (Homo sapiens) (UniProt Q04721). The experiment in a line: Notch2 binders on small-molecule microarrays, primary screen, biochemical, small-molecule microarray, 635 nm fluorescence, stem cell growth factors (AID 1073). The note with it: Notch2 binding, higher = more signal.
For assay [6], the target named is Pro-neuregulin-1, membrane-bound isoform (Homo sapiens) (UniProt Q02297). In words: NRG1 binders on small-molecule microarrays, primary screen, psychiatric disease protein project, biochemical, small-molecule microarray, fluorescence 635/667 (AID 1075).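 Note: score combines 667 nm spot fluorescence with signal to noise.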 The note with it: NRG1 binding, 635 nm fluorescence, higher = more signal.
Assay [7] relates to Neuregulin-1 EGF-like domain. The experiment in a line: binders of neuregulin-1 EGF-like domain, primary screen, biochemical, small-molecule microarray, 635 nm fluorescence (AID 1081).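 Note: binding of the protein to compounds printed on small-molecule microarray slides.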 The note with it: small-molecule microarray binding, higher = more signal.
Assay [8] can be described thus: FRG1 promoter luciferase signal modulators, primary screen, FRG1 inhibition for FSHD, cell-based, C2C12 myotubes, firefly/Renilla luciferase, luminescence (AID 1084). The note with it: higher = more signal, called active from +8 up or from −8 down.
Assay [9] in a line: binders of probe aFST on microarray, primary screen, stem cell growth factor project, biochemical, small-molecule microarray, fluorescence 635/667 (AID 1086).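 Note: score merges 667 nm fluorescence with signal-to-noise of each printed compound spot.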 The note with it: higher = more signal.
The nature of assay [10]: binders of probe aHhip on microarray, primary screen, stem cell growth factor project, biochemical, small-molecule microarray, fluorescence 635/667 (AID 1087).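 Note: score merges spot fluorescence at 667nm with spot signal to noise ratio.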 The note with it: higher = more signal.
Assay [11] concerns PRMT1 (protein arginine N-methyltransferase 1). In words: PRMT1 binders on small-molecule microarrays, primary screen, biochemical, small-molecule microarray, 635 nm fluorescence (AID 1088).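 Note: binding of Prmt1 protein to compounds spotted on small-molecule microarray slides.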 The note with it: small-molecule microarray binding, higher = more signal.
Assay [12] in a line: yeast growth modulation, basal conditions, primary screen, YJM789 clinical isolate, OD600, 24 h (AID 1089).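 Note: growth of clinical yeast isolate S. cerevisiae YJM 789 seeded 1000 cells per well; test concentration not given here.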 The note with it: S. cerevisiae YJM789 growth, higher = more signal, called active from +8 up or from −8 down.
A short description of assay [13]: fission yeast growth modulation, primary screen, strain 972, OD600, 24 h, no modulator (AID 1090).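 Note: basal condition with compound alone and no growth modifier present; test concentration not given here.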 The note with it: S. pombe 972 growth, higher = more signal, called active from +8 up or from −8 down.
Assay [14] can be described thus: S. cerevisiae growth modulation with rapamycin, primary screen, strain BY4716, OD600, 96 h (AID 1091). Note: test concentration not given here. The note with it: higher = more signal, called active from +8 up or from −8 down.
Assay [15] has as its target Torsin-1A-interacting protein 2 (Homo sapiens) (UniProt Q8NFQ8). In words: LULL1 binders on small-molecule microarray, primary screen, cell lysate, human LULL1 lysate, 635/667 nm fluorescence (AID 1092).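 Note: probe is lysate of COS7 cells overexpressing human LULL1; score merges per-feature 667 nm fluorescence with signal-to-noise.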 The note with it: hLULL1 lysate binding, 635 nm fluorescence, higher = more signal.
Assay [16] is described as follows: E. coli growth modulation, two-sided OD650, primary screen, E. coli filamentation project, strain DRC41, 24 h (AID 1093).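 Note: MC1000 strain lacking acrAB efflux and sulA so SOS filamentation is blocked; test concentration not given here.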 The note with it: OD650, 24 h, higher = more signal, called active from +8 up or from −8 down.
Assay [17] in a line: small-molecule microarray binders of probe aLefty2, primary screen, biochemical, biotinylated probe, 635/667 nm fluorescence (AID 1094).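 Note: score merges spot fluorescence near 667 nm with spot signal-to-noise ratio.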 The note with it: higher = more signal.
Assay [18] relates to Noggin (protein binding on small-molecule microarray). The experiment in a line: Noggin binders on small-molecule microarray, primary screen, biochemical, 635/667 nm fluorescence (AID 1095).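 Note: score merges 667 nm feature fluorescence with signal to noise over triplicate slides.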 The note with it: 635 nm fluorescence, higher = more signal.
Assay [19] concerns the target Neurogenic locus notch homolog protein 3 (Homo sapiens) (UniProt Q9UM47). In words: NOTCH3 binders on small-molecule microarray, primary screen, biochemical, 635/667 nm fluorescence (AID 1096). The note with it: NOTCH3 binding, 635 nm fluorescence, higher = more signal.
The nature of assay [20]: small-molecule microarray binders of probe aEGFR, primary screen, biochemical, biotinylated probe, 635/667 nm fluorescence (AID 1097).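 Note: probe is a biotinylated anti-EGFR antibody binding compounds printed on slides; score combines fluorescence near 667 nm and signal to noise of each spot.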 The note with it: higher = more signal.

Calls of active or inactive are those of the source.

Sequence of Pro-neuregulin-1, membrane-bound isoform (Homo sapiens) (Q02297 whole entry, looked up, the tested form may be a part, canonical isoform): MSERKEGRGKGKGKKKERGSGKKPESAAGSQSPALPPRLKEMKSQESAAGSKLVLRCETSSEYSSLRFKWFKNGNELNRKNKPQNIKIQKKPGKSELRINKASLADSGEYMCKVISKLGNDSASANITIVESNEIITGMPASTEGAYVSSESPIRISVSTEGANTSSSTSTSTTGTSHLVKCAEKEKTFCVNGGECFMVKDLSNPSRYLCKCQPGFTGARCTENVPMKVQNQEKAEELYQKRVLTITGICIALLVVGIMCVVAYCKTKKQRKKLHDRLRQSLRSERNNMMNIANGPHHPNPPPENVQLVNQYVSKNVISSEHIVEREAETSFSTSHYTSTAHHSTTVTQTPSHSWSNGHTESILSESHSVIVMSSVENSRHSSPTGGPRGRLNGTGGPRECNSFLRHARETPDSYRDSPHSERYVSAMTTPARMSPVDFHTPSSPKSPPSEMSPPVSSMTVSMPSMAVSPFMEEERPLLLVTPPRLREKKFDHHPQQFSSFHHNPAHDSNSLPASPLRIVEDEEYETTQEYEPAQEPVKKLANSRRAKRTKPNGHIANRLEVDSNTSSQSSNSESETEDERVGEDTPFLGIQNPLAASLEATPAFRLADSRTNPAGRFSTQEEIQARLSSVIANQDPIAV
Sequence of Torsin-1A-interacting protein 2 (Homo sapiens) (Q8NFQ8 whole entry, looked up): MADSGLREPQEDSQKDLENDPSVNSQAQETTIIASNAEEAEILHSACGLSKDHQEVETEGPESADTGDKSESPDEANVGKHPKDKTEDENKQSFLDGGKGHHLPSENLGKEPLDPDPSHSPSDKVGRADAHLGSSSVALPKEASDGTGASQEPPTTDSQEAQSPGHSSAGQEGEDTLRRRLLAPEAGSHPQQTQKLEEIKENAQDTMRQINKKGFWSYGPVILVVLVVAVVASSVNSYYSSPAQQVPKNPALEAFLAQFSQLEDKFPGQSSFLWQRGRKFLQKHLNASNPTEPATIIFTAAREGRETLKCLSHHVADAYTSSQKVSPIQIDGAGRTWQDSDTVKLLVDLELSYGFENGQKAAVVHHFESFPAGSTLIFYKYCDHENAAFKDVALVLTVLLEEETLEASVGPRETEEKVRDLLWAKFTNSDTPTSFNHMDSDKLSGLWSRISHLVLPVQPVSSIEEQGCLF
Sequence of Neurogenic locus notch homolog protein 3 (Homo sapiens) (Q9UM47 whole entry, looked up): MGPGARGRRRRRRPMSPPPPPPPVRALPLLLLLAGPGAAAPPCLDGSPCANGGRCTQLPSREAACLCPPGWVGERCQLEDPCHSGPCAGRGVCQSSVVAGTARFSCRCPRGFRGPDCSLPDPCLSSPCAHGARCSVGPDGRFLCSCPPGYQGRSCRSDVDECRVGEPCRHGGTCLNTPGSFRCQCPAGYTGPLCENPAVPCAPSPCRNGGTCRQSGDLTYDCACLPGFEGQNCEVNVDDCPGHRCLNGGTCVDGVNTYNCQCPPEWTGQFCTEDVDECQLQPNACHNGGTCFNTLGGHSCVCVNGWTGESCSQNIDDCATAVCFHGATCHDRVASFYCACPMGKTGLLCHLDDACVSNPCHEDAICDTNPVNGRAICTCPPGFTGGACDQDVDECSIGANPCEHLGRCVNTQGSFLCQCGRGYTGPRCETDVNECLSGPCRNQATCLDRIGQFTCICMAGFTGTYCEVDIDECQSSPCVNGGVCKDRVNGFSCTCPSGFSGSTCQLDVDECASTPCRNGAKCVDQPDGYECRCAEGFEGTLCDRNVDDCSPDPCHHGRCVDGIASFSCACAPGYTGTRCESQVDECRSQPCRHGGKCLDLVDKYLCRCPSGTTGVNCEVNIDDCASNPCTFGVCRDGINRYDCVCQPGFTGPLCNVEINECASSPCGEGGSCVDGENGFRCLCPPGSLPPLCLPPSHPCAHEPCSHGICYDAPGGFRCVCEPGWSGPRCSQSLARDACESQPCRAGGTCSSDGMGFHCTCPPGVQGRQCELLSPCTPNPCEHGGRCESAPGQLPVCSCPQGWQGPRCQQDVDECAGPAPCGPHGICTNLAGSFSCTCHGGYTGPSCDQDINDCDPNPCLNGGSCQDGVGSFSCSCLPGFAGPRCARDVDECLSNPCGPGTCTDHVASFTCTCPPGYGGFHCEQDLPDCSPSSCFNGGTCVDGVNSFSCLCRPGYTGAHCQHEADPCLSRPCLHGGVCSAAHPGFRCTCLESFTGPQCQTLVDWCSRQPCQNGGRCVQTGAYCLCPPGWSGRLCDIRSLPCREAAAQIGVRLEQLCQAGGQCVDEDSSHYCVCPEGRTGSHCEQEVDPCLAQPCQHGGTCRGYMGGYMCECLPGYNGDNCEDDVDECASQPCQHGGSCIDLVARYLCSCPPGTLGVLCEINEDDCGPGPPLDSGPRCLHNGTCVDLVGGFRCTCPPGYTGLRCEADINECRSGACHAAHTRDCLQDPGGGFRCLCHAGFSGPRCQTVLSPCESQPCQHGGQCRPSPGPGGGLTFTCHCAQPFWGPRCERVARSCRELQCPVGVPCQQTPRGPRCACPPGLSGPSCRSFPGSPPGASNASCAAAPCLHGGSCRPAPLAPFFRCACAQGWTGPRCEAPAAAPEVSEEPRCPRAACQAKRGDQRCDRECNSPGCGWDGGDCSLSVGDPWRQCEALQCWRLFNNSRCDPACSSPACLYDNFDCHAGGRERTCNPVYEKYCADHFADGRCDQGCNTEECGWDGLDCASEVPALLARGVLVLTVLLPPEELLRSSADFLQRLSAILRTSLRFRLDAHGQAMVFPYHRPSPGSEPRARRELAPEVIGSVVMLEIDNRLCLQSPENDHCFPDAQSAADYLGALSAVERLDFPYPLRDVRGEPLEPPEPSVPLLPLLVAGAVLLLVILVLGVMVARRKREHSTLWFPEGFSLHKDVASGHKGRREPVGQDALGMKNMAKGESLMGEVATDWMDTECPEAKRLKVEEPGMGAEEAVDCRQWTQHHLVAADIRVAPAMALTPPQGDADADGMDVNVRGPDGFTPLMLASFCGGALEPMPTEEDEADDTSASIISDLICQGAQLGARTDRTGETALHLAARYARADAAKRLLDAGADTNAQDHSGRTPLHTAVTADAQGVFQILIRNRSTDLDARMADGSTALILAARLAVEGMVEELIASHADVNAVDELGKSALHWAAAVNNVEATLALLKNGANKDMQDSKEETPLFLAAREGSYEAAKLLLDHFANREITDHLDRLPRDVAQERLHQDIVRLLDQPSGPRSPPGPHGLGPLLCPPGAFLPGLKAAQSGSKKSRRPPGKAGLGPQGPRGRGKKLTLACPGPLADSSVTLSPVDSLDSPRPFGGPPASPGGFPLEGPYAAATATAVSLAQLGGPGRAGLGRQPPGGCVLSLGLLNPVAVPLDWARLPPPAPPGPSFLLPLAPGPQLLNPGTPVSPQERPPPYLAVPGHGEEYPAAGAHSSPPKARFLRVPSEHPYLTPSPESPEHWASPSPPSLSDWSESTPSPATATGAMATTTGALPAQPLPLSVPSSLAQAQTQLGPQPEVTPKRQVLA

On to `CC(=O)NCCCC[C@@H]1NC(=O)[C@@H]2C[C@H](C(=O)NCCCC[N+](C)(C)C)[C@H](c3cccc(OCCO)c3)N2C1=O`, for which the composite z-score is -0.239 in assay [1]; 1.05 in assay [2]; -0.126 in assay [3]; -0.194 in [4]; -0.525 in [5]; 0.82 in assay [6]. In addition, the composite z-score in assay [7] is 1.13; in [9], -0.204; in assay [10], -0.0645; in [11], -0.598; in assay [15], -0.0272; in [17], 0.127. Besides, the composite z-score in assay [18] was 1.94; in assay [19] it was 0.801; in assay [20] it was -0.162. Besides, the z-score in [8] was 0.573 (inactive); in [12], 0.408 (inactive); in assay [13] it was 0.338 (inactive); in [14], -0.465 (inactive); in assay [16], -0.427 (inactive).
In the case of `COCCOC(=O)N1C(=O)[C@@]2(c3cc(C#CCNC(N)=O)ccc31)[C@H](C(N)=O)[C@H]1C(=O)O[C@H](c3ccccc3)[C@H](c3ccccc3)N1[C@@H]2c1ccc(OCCO)cc1`, the composite z-score was -0.147 in [1]; 0.0525 in [2]; -0.0139 in assay [3]; 0.309 in assay [4]; 1.16 in assay [5]; 0.564 in assay [6]. The composite z-score in assay [7] is 0.342; in assay [9] it was 0.459; in assay [10], -0.0427; in [11], 1.55; in assay [15] it was 1.53; in assay [17], -0.0054. The figures for the composite z-score in assay [18], in assay [19] and in [20] were 1.23, 1.07 and -0.0085, respectively. Besides, the z-score is 1.34 (inactive) in assay [8]; 0.517 (inactive) in [12]; 0.0121 (inactive) in assay [13]; 1.98 (inactive) in assay [14]; -0.27 (inactive) in [16].
Consider `C=C(/C(=C/C[C@@H](OC(C)=O)c1ccccc1OCCO)c1cnc2ccccc2c1)C(C)C`, for which the composite z-score in assay [1] was -0.0572; in assay [2], 1.23; in assay [3], -0.166; in [4], 0.758; in assay [5], 1.13; in [6], 0.179. The composite z-score in assay [7] is 0.911; in assay [9] it was 0.0287; in assay [10] it was -0.344; in assay [11] it was 1.4; in assay [15] it was 0.885; in assay [17], -0.178. Further, the composite z-score in assay [18] was 1.2; in assay [19], 0.646; in assay [20] it was -0.0439. Besides, the z-score in assay [8] is -0.698 (inactive); in [12] it was -0.37 (inactive); in [13], -1.11 (inactive); in [14] it was -0.449 (inactive); in assay [16] it was 0.575 (inactive).
On to `O=C1O[C@@H](c2ccccc2)[C@@H](c2ccccc2)N2[C@@H](c3ccc(O)cc3)[C@]3(C(=O)Nc4ccc(C#CC5=CCCCC5)cc43)[C@@H](C(=O)Nc3nc4ccccc4s3)[C@H]12`, for which the composite z-score is -0.371 in [1]; 0.449 in assay [2]; -0.0455 in assay [3]; 1.27 in [4]; 1.5 in [5]; 1.34 in [6]. Moreover, the composite z-score in [7] is 1.18; in assay [9] it was 0.647; in [10], -0.171; in [11] it was 1.54; in assay [15], 2.86; in assay [17] it was 0.455. For the same molecule, the composite z-score in [18] came out at 1.04; in assay [19], 1.04; in assay [20] it was 0.127. For the same molecule, the z-score in [8] was -0.453 (inactive); in assay [12] it was 0.424 (inactive); in assay [13], 0.015 (inactive); in assay [14] it was 0.606 (inactive); in assay [16], 0.481 (inactive).
Turning to `CO[C@H]1O[C@H](CO)[C@@H](OC(=O)c2ccc(Br)cc2)[C@@H]2OC(=O)[C@H](Cc3cccc(Br)c3)C/C=C/C[C@@H](Cc3cccc(Br)c3)C(=O)O[C@@H]12`, the composite z-score in assay [1] is 0.174; in [2], 0.665; in [3], 0.0376; in assay [4], 1.12; in assay [5], 1.43; in [6] it was 1.43. The composite z-score in assay [7] amounted to 1.06; in assay [9], 0.551; in assay [10] it was 0.319; in assay [11], 1.47; in [15] it was 1.08; in assay [17], 0.0717. For the same molecule, the results for the composite z-score in [18], in [19] and in assay [20] were 0.553, 1.04 and 0.158, respectively. The z-score was 0.374 (inactive) in [8]; -0.73 (inactive) in assay [12]; 0.16 (inactive) in assay [13]; -0.0347 (inactive) in [14]; -0.972 (inactive) in assay [16].

(Values after PubChem BioAssay.)
